# Compound activity (PubChem BioAssay)
# Shown are actives, neighbours in structure and some others; about 6.5% of the full set was active somewhere.
# VACV mCherry inh: qHTS for Stage-Specific Inhibitors of Vaccinia Orthopoxvirus: mCherry Reporter Primary qHTS; Vaccinia virus mCherry reporter infection, fluorescence; Potency, µM (titrated, usually from 36.5 µM), without a hit: top-dose activity change, negative = inhibition, hits mostly inhibitors; hit rate 0.63% among 310,000; calls by dose curve; tested in A549 cells; further: potency means the concentration at half of the fitted maximal effect; nearly all actives have a fitted effect of over 35% in size
# VACV Venus inh: qHTS for Stage-Specific Inhibitors of Vaccinia Orthopoxvirus: Venus Reporter Primary qHTS. hit rate 0.46% among 330,000. Potency, µM (titrated, usually from 36.5 µM), for inactives: at the top dose activity change, negative = inhibition, actives largely listed as inhibitors. AID 720580, 2013. Vaccinia virus Venus reporter expression, fluorescence; calls by dose curve; tested in A549 cells; further: potency means the concentration at half of the fitted maximal effect; nearly all actives have a fitted effect of over 30% in size
# Marburg entry inh: qHTS for inhibitors of binding or entry into cells for Marburg Virus. Potency, µM (top dose mostly 37.8 µM), inactives show at the top dose activity change, negative = inhibition, actives largely listed as inhibitors. Marburg virus pseudotyped entry inhibition, cell reporter. hit rate 1.8% among 300,000. AID 540276, 2011; calls by dose curve; tested in HEK293 cells; further: potency means the concentration at half of the fitted maximal effect
# HCMV inh: qHTS Assay for inhibitors of the human cytomegalovirus (HCMV) | HFF cells, HCMV-luciferase reporter, 72 h; active compounds read low | activity change, negative = inhibition, % at 57.5 µM | hit rate 4.5% among 410,000; in the data active means activity change below about -60%; inconclusive means no clear call, values can overlap the other calls; inactive means above about -39%
#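 Two compound doses tested in HFFs infected with HCMV-luciferase, MOI 1 PFU/cell, 72 h at 37C. Lysate luminescence read with OneGlo; data normalized against buffer-only and 10uM Salinomycin inhibitor controls.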
# LASV entry inh: qHTS for Inhibitors of binding or entry into cells for Lassa Virus. Lassa virus pseudotype entry inhibition, cell reporter. Potency, µM (top dose mostly 37.9 µM), for inactives: at the top dose activity change, negative = inhibition, most hits filed as inhibitors. hit rate 1.2% among 300,000; calls by dose curve; tested in HEK293 cells; further: potency means the concentration at half of the fitted maximal effect; nearly all actives have a fitted effect of over 50% in size
# FMDV antiviral: High Throughput Screening for Foot and Mouth Disease Virus Antivirals | FMDV antiviral cell-based qHTS | Potency, µM (titrated, usually from 57.9 µM), without a hit: top-dose activity change, negative = inhibition, hits mostly inhibitors | hit rate 1.2% among 410,000 | AID 1159524, 2015; calls by dose curve; tested in HEK293T cells; further: read-out not given here; potency means the concentration at half of the fitted maximal effect; nearly all actives have a fitted effect of over 45% in size
# Numbers without * were called inactive; i = inactive; ? = inconclusive; . = no result given; ! = a repeat was not active; [ ] = dose if it differs, or a comment. On the % scale 0 is the no-effect control and ±100 the full control effect.
SMILES,VACV mCherry inh,VACV Venus inh,Marburg entry inh,HCMV inh,LASV entry inh,FMDV antiviral
CC(=O)N(C)c1ccc(OCC(O)COc2ccc(N(C)C(C)=O)cc2)cc1,-6.6%,-4.5%,16.7%,63.4,-4.7%,0.4%
COC(=O)c1[nH]c2cc(OC)ccc2c1NC(=O)CN1CCN(c2cccc(C)c2)C(C)C1 (configuration not stated),?,?,15.8µM*,-31.3,?,?
COc1ccc(CC(=O)Nc2nc3c(s2)CC(C)CC3)cc1 (configuration not stated),-16.6%,-5.8%,?,16.0,16.2%[46.1 µM],19.8%
Cc1ccc(-n2ncc3c2CCCC3NC(=O)c2ccoc2)cc1C (configuration not stated),?,-24.8%,?,?,-29.6%,-28.0%
COc1cccc(CN(C(=O)c2oc3ccc(Br)cc3c2C)C2CCS(=O)(=O)C2)c1 (configuration not stated),-8.1%,-8.1%,?,-7.7,?,?
C[C@H](CO)N1C[C@H](C)[C@@H](CN(C)Cc2ccc(C(=O)O)cc2)OCCCC[C@H](C)Oc2ccc(NC(=O)CCC(F)(F)F)cc2C1=O,.,.,.,15.1,.,.
COC(=O)c1ccccc1NC(=O)c1nc(S(=O)(=O)Cc2ccccc2)ncc1Cl,.,.,.,-110.0*,.,31.6µM*
COc1ccc(-n2c(=O)c3c4c(sc3n(Cc3ccc(F)cc3)c2=O)CCCC4)c(OC)c1,-10.2%,-8.5%,5.5%[46.1 µM],-8.7,4.4%[46.1 µM],-27.3%
O=C(Nc1sc2c(c1C(=O)O)CCCCC2)c1ccccc1,i,-24.4%,7.08µM*,10.8,?,-18.7%
CC1CCCN(CC(O)CN2CCN(CC(O)CN3CCCC(C)C3)C(C)C2)C1 (configuration not stated),i,6.1%,1.12µM*,-12.9,3.2%[46.1 µM],5.3%
C=CCOC(=O)N[C@H](c1cccc(OC)c1)[C@H](C)C=CCC(=O)OC,.,.,14.5%[14.2 µM],.,?,.
Cc1cc(Nc2cccc(Cl)c2)nc2ccc(NC(=O)Cc3ccc(Cl)cc3)cc12,-26.3%,?,.,-104.3*,-21.2%[46.1 µM],-29.2%
COc1ccccc1NS(=O)(=O)c1ccc(/C=C/C(=O)O)cc1,-14.0%,-5.7%,1.1%[46.1 µM],-37.8,-1.7%[46.1 µM],1.5%
CN1C[C@H](C(=O)N[C@]2(C)O[C@@]3(O)C4CCCN4C(=O)[C@H](Cc4ccccc4)N3C2=O)C[C@@H]2c3cccc4[nH]cc(c34)C[C@H]21 (some centres not stated),.,.,1.12µM*,.,.,.
FC(F)(F)c1ccc(N2CCN(Cc3ccc4c(c3)OCO4)CC2)nc1,i,-21.5%,2.1%,-64.4*,-1.8%,0.0%
COc1ccc(-c2nnc(SCc3cc(=O)c4cc(C)cc(C)c4[nH]3)n2C)cc1,?,?,.,-65.7*,-22.7%[46.1 µM],15.8µM*
c1ccc(CC2CCN(c3nnnn3-c3ccccc3)CC2)cc1,i,-16.7%,-10.6%,-1.8,?,?
Cc1cc(C(=O)COC(=O)c2ccc(N)c([N+](=O)[O-])c2)c(C)n1-c1ccc2c(c1)OCO2,.,.,-28.8%,-73.5*,-5.3%,-23.1%
C#CCCCON=C1C[C@@H](O)[C@@H](O)[C@@H]2[C@H]3C(=O)N(C(C)(C)C)C(=O)[C@@H]3CC[C@H]12,.,.,11.8%[14.2 µM],.,.,.
Cc1nn(-c2ccccc2)c(C)c1/C=N/NC(=O)CSc1nnc(-c2ccccc2)n1-c1ccc(Cl)cc1,-6.9%,-7.5%,?,-16.4,?,-22.2%
C[N+]1(CC(=O)c2ccc(Cl)cc2)CCOCC1,-9.9%,-3.8%,.,.,.,.
Cc1cc2c(cc1S(=O)(=O)CCC(=O)N1CCC(C)CC1)OCC(=O)N2,-7.3%,-4.7%,.,-7.4,5.2%[46.1 µM],-16.6%
COCCCn1c(C(=O)Nc2ccc3c(c2)OCO3)cc2c(=O)n3cccc(C)c3nc21,?,5.01µM*,.,3.7,.,?
COc1cc(/C=N/N=C(N)N)ccc1OCc1ccc(Cl)cc1,.,.,18.3µM*,-101.7*,?,-44.9%
Cc1cnc2ccccc2c1/C=C/c1ccc(N)cc1,-28.4%,-20.8%,.,.,.,.
SMILES,VACV mCherry inh,VACV Venus inh,Marburg entry inh,HCMV inh,LASV entry inh,FMDV antiviral
O=C(O)CC1NC(=S)N(c2ccccc2)C1=O (configuration not stated),.,.,-4.0%,4.3,3.2%,4.6%
CCCN(CCO)CCCc1ccccc1,.,-11.3%,9.2%,53.5,2.1%,-14.3%
Cn1cnc(S(=O)(=O)N2CCCC(C(=O)Nc3cccc(C#N)c3)C2)c1 (configuration not stated),-11.1%,-6.0%,.,58.9,10.7%[46.1 µM],-7.1%
Cc1ccccc1NC(=O)c1ccc(F)c(S(=O)(=O)N2CCN(c3ccccn3)CC2)c1,.,.,-5.7%,?,?,22.4µM*
COc1ccccc1C1CCCN1Cc1nc(-c2ccc(C)s2)oc1C (configuration not stated),?,36.0%,?,-98.9*,3.55µM*,-19.5%
CCN(CC)CCCNC(=O)c1ccc(C)c(NC(=O)C2=C(C)OCCS2)c1,.,.,.,?,.,-7.7%
CN(C)CCCNc1nccc(-c2c(-c3ccc(F)cc3)nn3cc(C(F)(F)F)ccc23)n1,.,.,.,.,22.3µM*,.
COc1ccc(C2C(C#N)=C(N)N(c3ccccc3C#N)C3=C2C(=O)CCC3)cc1CN1CCCC1 (configuration not stated),-7.6%,-2.8%,5.8µM*,64.2,0.9%,-20.1%
Cc1ccc(C)c(N2CCN(C(=O)c3cc4c(=O)n(Cc5ccccc5)ccc4nc3C)CC2)c1,?,?,.,15.4,?,-26.0%
CN(Cc1c(C(=O)N/N=C/c2ccccc2O)nnn1-c1nonc1N)C1CCCCC1,?,?,.,-98.1*,.,-18.9%
CC(C)(C)OC(=O)N1CCC(NC(=O)c2[nH]cnc2C(=O)Nc2ccc(Cl)cc2)CC1,-28.2%,14.1µM*,-0.5%,?,.,-29.2%
N#CSCC(=O)N1c2ccccc2CCc2ccccc21,-17.4%,?,?,-102.1*,?,?
Cc1ccccc1CN1CCN2C=C(C(=O)NCC3CC3)OC2=NC1=O,.,.,.,11.5,.,.
COc1ccc(CN2C[C@H]3CCCN3c3cc(Br)ccc3S2(=O)=O)cc1,?,-25.3%,.,.,.,-27.3%
COc1ccc(COC(=O)C2=C(C)NC(=O)NC2c2ccc(F)cc2)cc1 (configuration not stated),-2.5%,-21.9%,?,-75.2*,?,25.1µM*
CN1CCC(OC(c2ccccc2)c2ccc(Cl)cc2)C1 (configuration not stated),-17.2%,-14.7%,7.08µM*,-38.4,?,-12.2%
CCn1c(=O)c(=O)[nH]c2cc(C(=O)NC3CCCc4ccccc43)ccc21 (configuration not stated),.,.,20.6µM*,28.3,?,23.7%
COCCN=c1scc(-c2cccs2)n1/N=C/c1ccc(O)c(O)c1O,11.2µM*,?,.,-38.1,.,1.0%
CCOc1cnc(-c2c(-c3c(F)cccc3Cl)noc2C)o1,i,-14.3%,12.7%,11.2,10.7%,-3.9%
CCOc1ccc(C(=O)OCC(=O)NC2CCCCCCC2)cc1,.,.,.,10.0,.,-22.9%
